Bioassay records (PubChem)
ST2 inh = IL1RL1 inhibition; inhibition, % for hits at 17 µM; AID 1259354; actives 2.3% (n = 78,000); AlphaLISA ST2-Fc/biotin-IL-33 interaction, 1 h; in the data active = inhibition above about 30%
Target sequence (Q01638 whole entry, looked up): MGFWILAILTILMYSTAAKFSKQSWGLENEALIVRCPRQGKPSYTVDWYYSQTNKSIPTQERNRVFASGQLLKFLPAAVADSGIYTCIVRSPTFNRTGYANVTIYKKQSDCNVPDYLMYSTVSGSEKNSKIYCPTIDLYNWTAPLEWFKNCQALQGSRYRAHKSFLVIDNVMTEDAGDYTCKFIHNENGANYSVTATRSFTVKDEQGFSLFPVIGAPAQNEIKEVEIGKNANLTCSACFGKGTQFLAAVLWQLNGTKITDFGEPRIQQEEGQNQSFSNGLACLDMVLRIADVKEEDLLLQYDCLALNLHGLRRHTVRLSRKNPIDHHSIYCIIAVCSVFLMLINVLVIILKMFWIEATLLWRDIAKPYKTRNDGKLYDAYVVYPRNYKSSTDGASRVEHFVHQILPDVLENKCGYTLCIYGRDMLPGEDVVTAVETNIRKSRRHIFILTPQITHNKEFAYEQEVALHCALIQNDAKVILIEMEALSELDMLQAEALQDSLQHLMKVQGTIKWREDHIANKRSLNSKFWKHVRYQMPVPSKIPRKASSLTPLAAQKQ
Numbers without * were called inactive; i = inactive. This excerpt belongs to a sample that is enriched for hits.

SMILES	ST2 inh
O=C(COc1ccc([N+](=O)[O-])cc1)NCc1ccco1	i
Cc1cc(C)c(NC(=O)COc2ccc(C)c(C)c2)c(C)c1	i
Nc1nc(-c2ccc(-c3ccccc3CN3CCOCC3)cc2)cs1	34%*
O=C(NCc1ccccc1)N1CCC(Cn2cc(CN3CCC(O)C3)nn2)CC1 (configuration not stated)	i
CCn1c2ccccc2c2nnc(SCC(=O)N3CCCc4ccccc43)nc21	i
COc1ccc(N2C(=O)C(N3C(=O)c4ccc([N+](=O)[O-])cc4C3=O)C2c2ccc(F)cc2)cc1 (configuration not stated)	i
O=C(Nc1ccccc1)c1cc([N+](=O)[O-])ccc1Cl	i
CCCOc1ccc2oc(=O)c3c(c2c1)CCCN3C(=O)CN1CCCCCC1	i
COc1cc(/C(C#N)=C/c2ccccc2F)c([N+](=O)[O-])cc1OC	i
O=[N+]([O-])c1cc(Br)cc(C=Nc2ccc(Br)cc2)c1O	i
NC(=O)c1ccc(C(=O)c2ccc([N+](=O)[O-])cc2)cc1	i
O=C1C(=Cc2ccc(-c3ccc(F)cc3)o2)C(=O)c2ccccc21	i
O=C(Cn1cnc2c(cnn2-c2ccccc2)c1=O)NCC1CCCO1 (configuration not stated)	i
COc1ccccc1Nc1nc(-c2ccc(S(=O)(=O)N3CCCCC3)cc2)cs1	i
CCN(C(=O)c1cnc2n(c1=O)CCS2)c1cccc(C)c1	i
Cc1ccc(-c2nc3cc(Cl)ccc3o2)cc1NC(=O)c1ccco1	i
COc1ccc(OC)c(/C=C2\C(=O)N(c3ccc(Cl)c(C(=O)O)c3)N=C2C)c1	i
Cc1cc(Nc2ccccc2)nc(Nc2ccc(NC(=O)c3ccccc3Cl)cc2)n1	i
COc1ccc(Cc2n[nH]c(=O)c3ccccc23)cc1OC	i
O=C(Nc1cccc(F)c1)c1cc2ccccc2oc1=O	i
COc1ccc(NC(=O)c2cc3c(=O)n4cccc(C)c4nc3n2C)c(OC)c1	i
Nc1ccc(/C=C/C2C=CC=CC2)cc1 (configuration not stated)	47%*
COc1ccc2nc(N=C(N)NC(=O)Cc3ccc(Cl)cc3)nc(C)c2c1	35%*
CC(C(=O)N1CCc2c(nc(-c3ccncc3)nc2N(C)C)C1)n1cccn1 (configuration not stated)	i
O=C(O)C1CCN(c2nc(-c3ccc(Br)cc3)cs2)CC1	i
SMILES	ST2 inh
Cc1ccc(/C=C2\CS/C(=C\c3ccc(C)o3)C2=O)o1	60%*
O=C(O)c1cc2c3c(c1)C1C=CCC1C(c1cccc([N+](=O)[O-])c1)N3CC1CC=CC21 (configuration not stated)	40%*
Cc1cc(C)cc(-n2ccn3c(CCC(=O)NCCc4ccc(S(N)(=O)=O)cc4)nnc3c2=O)c1	i
O=[N+]([O-])c1ccc(S(=O)(=O)N2CCN(c3ccccc3)CC2)cc1	i
Cn1cc(C(c2ccc([N+](=O)[O-])o2)c2cn(C)c3ccccc23)c2ccccc21	41%*
CC1=NN(c2ccc(C(=O)O)cc2)C(=O)/C1=C\c1ccc(Br)cc1	i
COc1ccc(C)cc1NC(=O)CNC(=O)c1cn(-c2ccccc2OC)c(=O)c2ccccc12	i
CN1c2ccccc2N(C)C1c1ccc2c(c1)OCO2	i
NC(=O)c1ccc(N2CCN(Cc3cccc(-n4cccn4)c3)CC2)nc1	i
CCc1ccc2c(c1)C1(NN=C(c3ccc(C)cc3)S1)C(=O)N2 (configuration not stated)	45%*
COc1ccc(S(=O)(=O)N=C2C=C(Nc3ccccc3OC)C(=O)c3ccccc32)cc1	94%*
CCCCCN=Cc1sc2ccc(OCC)cc2c1O	33%*
CC(C)NC(=O)N1CCC[C@@H](O)[C@H](NC(=O)c2ccc(OCc3ccccc3)cc2)C1	i
Cc1ccc2nsnc2c1NC(=O)C(c1ccccc1)c1ccccc1	i
Cc1ccc2nc(NC(=O)CCS(=O)(=O)c3ccc(Br)s3)sc2c1	i
CCN1CCN(C(c2cccs2)C(C)NC(=O)c2cccs2)CC1 (configuration not stated)	i
Cn1c(=O)[nH]c(=O)c2c1nc(CN1CCOCC1)n2Cc1ccc(Cl)cc1	i
CN(C(=O)Cc1ccccc1)c1ccccc1	36%*
O=C(CN1C(=O)/C(=C\c2ccc(Cl)cc2)Sc2ccccc21)NC1CCCC1	i
COC(=O)c1c(NC(=O)c2ccc(F)cc2)sc2c1CCN(C(C)C)C2	i
Cc1cc(=O)oc2cc(OC(=O)c3cc4cc(Br)ccc4oc3=O)ccc12	i
COc1ccc(NC(=O)c2cc3cc4ccc(C)cc4nc3s2)cc1OC	i
Cc1cc(C)nc(NC(=O)c2ccccc2F)c1	30%*
Cc1[nH]nc(SCC(=O)Nc2ccc(Br)cc2)c1[N+](=O)[O-]	i
COc1cc(C2C(C#N)=C(N)Oc3n[nH]c(-c4ccccc4)c32)ccc1O (configuration not stated)	i
SMILES	ST2 inh
O=[N+]([O-])c1cc2c(cc1CN1CCN(c3cccc(Cl)c3)CC1)OCO2	36%*
CC(=O)NC(C)(C)COc1ccc(Cl)cc1	i
COc1ccc(CNC(=O)c2ccc3c(c2)ncn3C2CCCC2)c(OC)c1	i
CC12CC(NC(=O)N1c1ccc(Cl)cc1)c1cc(Br)ccc1O2 (configuration not stated)	i
CC(C)(C)NC(=O)C[C@@H]1CCNC[C@@H]1Cc1cc(-c2ccccc2)on1	i
CC1CC(Nc2ccccc2)c2ccccc2N1C(=O)c1ccc(NS(C)(=O)=O)cc1 (configuration not stated)	i
c1ccc(-c2ncn(CC3CCCO3)c2-c2cccn2-c2ncccn2)cc1 (configuration not stated)	i
CC(C)(C)C(=O)Nc1nc(-c2ccc(Br)cc2)cs1	i
CC(=O)Nc1ccc(C(=O)Nc2ccc(F)cc2)cc1	i
Cc1ccc2oc(=O)c(-c3nc4ccccc4s3)cc2c1	36%*
COc1ccc(C2C(C#N)=C(N)Oc3n[nH]c(-c4ccc(F)cc4)c32)cc1OC (configuration not stated)	31%*
Nc1ccc(Br)cc1-c1nc2ccccc2[nH]c1=O	i
O=C(O)CN1C(=O)c2ccc(Br)cc2C1=O	i
CC1=NN(c2ccc(Cl)c(C(=O)O)c2)C(=O)/C1=C\c1ccc(OCc2ccccc2)cc1	i
COc1ccccc1C1CC(=O)N2CN(c3ccc(Br)cc3)CSC2=C1C#N (configuration not stated)	i
O=C1Nc2ccc(Br)cc2C(=O)N2CCN(C(=O)c3cccc(F)c3)C[C@H]12	37%*
Cc1ccccc1Cn1c(=O)c(F)cn(C2CCCO2)c1=O (configuration not stated)	i
O=C(CCC(=O)NC1CCCCCC1)NC1CCCCCC1	i
CN1C[C@@H](NC(=O)c2ccccn2)C[C@H]1c1nc(-c2ccccn2)no1	i
CC(=O)N1CCC(N2C[C@@H]3OCC(=O)N(C)[C@@H]3C2)CC1	i
COc1cccc(NC2=C(N3CCOCC3)C(=O)c3ccccc3C2=O)c1	71%*
Brc1ccc2[nH]c3c(c2c1)CCCC3	i
CCOc1ccc(/C=C/C(=O)Nc2nc3ccc(S(C)(=O)=O)cc3s2)cc1OC	i
Nc1ccnc(N2C[C@H](O)[C@@H](N3CCN(c4ccccn4)CC3)C2)n1	i
N#C/C(=C\c1ccc(I)cc1)c1nc(-c2ccc([N+](=O)[O-])cc2)cs1	i
N#Cc1nc(COc2ccc(Cl)cc2)oc1N1CCCCC1	73%*
Cc1cccc(CN2CCCC3(CCN(Cc4cnn(C(C)C)c4)C3)C2)c1 (configuration not stated)	i
COc1ccc(-n2c(C)c3c(C)nnc(C)c3c2C)cc1OC	31%*
